Data as given in the supplement of paper PMC6607015.
Counter-ions that a name gives are not always drawn.

Experiments:
Conditions in all cases: compound concentration in added solution (µM; 5 µl added to 20 µl cells): 10; 18 h
A431 [1] = test: LBPA endosome anti-LBPA integrated intensity (sum per cell), Z-score; higher = more LBPA staining
In short: (§1)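 Z-scores normalised in AcuityXpress are given for per-cell integrated LBPA or filipin intensity, measured whole-cell or within LBPA endosomes by MetaXpress segmentation. Cells (HeLa MZ or A431, 3,500 per well in 20 µl) were seeded onto 5 µl of 10 µM compound solution in duplicate 384-well imaging plates and fixed in 4% PFA after 18 h.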

HeLa MZ [2] = test: as above
In short: as §1

A431 [3] = test: whole-cell filipin (free cholesterol) integrated intensity, Z-score; higher = more cholesterol staining
In short: as §1

HeLa MZ [4] = test: as above
In short: as §1

A431 [5] = test: filipin (cholesterol) integrated intensity within LBPA endosomes, Z-score; higher = more cholesterol in LBPA endosomes
In short: as §1

HeLa MZ [6] = test: as above
In short: as §1

Row | SMILES | LBPA endosome anti-LBPA integrated intensity (z-score) (A431 [1]) | LBPA endosome anti-LBPA integrated intensity (z-score) (HeLa MZ [2]) | whole-cell filipin (z-score) (A431 [3]) | whole-cell filipin (z-score) (HeLa MZ [4]) | filipin (z-score) (A431 [5]) | filipin (z-score) (HeLa MZ [6])
1 | OC(CCN1CCCCC1)(c1ccccc1)C1CCCCC1 (stereo unspecified) [Trihexyphenidyl-D,L Hydrochloride] | 1.27 | 1.51 | 0.138 | -0.301 | 0.357 | 0.149
2 | Cc1nc2n(c(=O)c1CCN1CCC(c3noc4cc(F)ccc34)CC1)CCCC2 [Risperidone] | 0.208 | 1.64 | 0.491 | 0.264 | -0.0506 | 0.539
3 | Clc1ccc(CO/N=C(\Cn2ccnc2)c2ccc(Cl)cc2Cl)c(Cl)c1 [Oxiconazole Nitrate] | 0.391 | 1.11 | 1.4 | 1.62 | 0.64 | 0.784
4 | CCCNC(C)C(=O)Nc1ccccc1C (stereo unspecified) [Prilocaine hydrochloride] | -0.398 | -0.0706 | -0.685 | -0.312 | -0.467 | -0.406
5 | CC1(C)[C@H](C(=O)O)N2C(=O)C[C@H]2S1(=O)=O [Sulbactam] | -0.453 | -1.27 | -0.128 | -0.121 | -0.375 | -0.509
6 | Nc1ccc(C(=O)NCC(=O)O)cc1 [Aminohippuric acid] | -0.53 | -0.169 | -0.32 | -0.186 | -0.48 | -0.359
7 | CCN1C(=O)NC(c2ccccc2)C1=O (stereo unspecified) [Ethotoin] | -0.277 | -0.178 | -0.136 | -0.484 | -0.353 | -0.513
8 | CC12CC3CC(C)(C1)CC(N)(C3)C2 [Memantine Hydrochloride] | -0.449 | 0.231 | 0.233 | 0.438 | -0.349 | -0.0275
9 | CCOC(=O)[C@H](CCc1ccccc1)N[C@H]1CCc2ccccc2N(CC(=O)O)C1=O [Benazepril HCl] | -0.544 | -0.517 | -0.676 | -0.703 | -0.597 | -0.712
10 | CN1CCC(=C2c3ccccc3C=Cc3ccccc32)CC1 [Cyproheptadine hydrochloride] | 2.41 | 0.629 | 1.01 | -1.18 | 2.25 | 0.976
11 | CCc1cccc2c3c([nH]c12)C(CC)(CC(=O)O)OCC3 (stereo unspecified) [Etodolac] | -0.65 | -1.97 | -0.842 | -0.545 | -0.553 | -0.628
12 | C=CCSCC1Nc2cc(Cl)c(S(N)(=O)=O)cc2S(=O)(=O)N1 (stereo unspecified) [Althiazide] | -0.575 | -1.6 | -0.613 | -0.588 | -0.491 | -0.642
13 | CCOC(=O)N1CCC(=C2c3ccc(Cl)cc3CCc3cccnc32)CC1 [Loratadine] | 0.316 | 0.865 | 0.633 | 0.548 | 0.439 | 0.942
14 | COc1ccc([C@@H]2CC(=O)c3c(O)cc(O[C@@H]4O[C@H](CO[C@@H]5O[C@@H](C)[C@H](O)[C@@H](O)[C@H]5O)[C@@H](O)[C@H](O)[C@H]4O)cc3O2)cc1O [Hesperidin] | -0.494 | -1.29 | -0.6 | -0.779 | -0.447 | -0.68
15 | CC1(C)O[C@@H]2C[C@H]3[C@@H]4C[C@H](F)C5=CC(=O)C=C[C@]5(C)[C@H]4[C@@H](O)C[C@]3(C)[C@]2(C(=O)CO)O1 [Flunisolide] | -0.32 | -1.26 | -0.035 | -0.18 | -0.256 | -0.365
16 | CNCCC=C1c2ccccc2C=Cc2ccccc21 [Norcyclobenzaprine] | 3.26 | 2.08 | 1.91 | 1.02 | 3.06 | 3.6
17 | Oc1ncnc2[nH]ncc12 [Allopurinol] | -0.351 | 0.486 | -0.157 | -0.285 | -0.415 | -0.506
18 | CC(C)NC[C@H](O)COc1cccc2ccccc12 [(S)-propranolol hydrochloride] | -0.105 | 1.72 | 0.666 | -0.426 | -0.189 | 0.093
19 | O=C(O)COC(=O)Cc1ccccc1Nc1c(Cl)cccc1Cl [Aceclofenac] | -0.449 | -0.174 | -0.423 | -0.27 | -0.383 | -0.402
20 | CC(C)(C)NC[C@@H](O)COc1cccc2c1CCCC2=O [(+) -Levobunolol hydrochloride] | -0.326 | 1.33 | -0.176 | -0.0312 | -0.353 | 0.0482
21 | CN(Cc1cc(Br)cc(Br)c1N)C1CCCCC1 [Bromhexine hydrochloride] | -0.251 | -1.52 | 0.328 | -0.199 | -0.159 | -0.552
22 | CCCCC1C(=O)N(c2ccccc2)N(c2ccccc2)C1=O [Phenylbutazone] | -0.242 | 0.571 | -0.047 | 0.231 | -0.314 | -0.301
23 | CC#C[C@]1(O)CC[C@H]2[C@@H]3CCC4=CC(=O)CCC4=C3[C@@H](c3ccc(N(C)C)cc3)C[C@@]21C [Mifepristone] | -0.423 | 0.259 | -0.703 | -0.6 | -0.386 | -0.393

Row | SMILES | LBPA endosome anti-LBPA integrated intensity (z-score) (A431 [1]) | LBPA endosome anti-LBPA integrated intensity (z-score) (HeLa MZ [2]) | whole-cell filipin (z-score) (A431 [3]) | whole-cell filipin (z-score) (HeLa MZ [4]) | filipin (z-score) (A431 [5]) | filipin (z-score) (HeLa MZ [6])
24 | COc1ccccc1Oc1c(NS(=O)(=O)c2ccc(C(C)(C)C)cc2)nc(-c2ncccn2)nc1OCCO [Bosentan] | -0.54 | -0.445 | -0.199 | 0.0121 | -0.493 | -0.438
25 | CCN(CC)CCOC(=O)C(c1ccccc1)C1CCCCC1 (stereo unspecified) [Drofenine hydrochloride] | 1.02 | 2.6 | 1.05 | 0.772 | 1.02 | 1.12
26 | CCOC(=O)[C@@](C)(N)Cc1ccc(O)c(O)c1 [Methyldopate hydrochloride] | -0.346 | -0.632 | -0.323 | -0.577 | -0.327 | -0.42
27 | CCn1cc(C(=O)O)c(=O)c2cc(F)c(N3CCN(C)CC3)cc21 [Pefloxacine] | -0.525 | -0.713 | -0.866 | -1.02 | -0.571 | -0.621
28 | O=c1oc2ccccc2c(O)c1Cc1c(O)c2ccccc2oc1=O [Dicumarol] | -0.455 | -0.834 | -0.37 | -0.48 | -0.64 | -0.672
29 | CN(C)CCOC1=Cc2ccccc2Sc2ccc(Cl)cc21 [Zotepine] | 3.49 | 1.41 | 1.18 | -0.352 | 3.08 | 1.71
30 | CC(C(=O)O)c1ccc(N2Cc3ccccc3C2=O)cc1 (stereo unspecified) [Indoprofen] | -0.353 | 0.541 | -0.0864 | 0.103 | -0.445 | -0.482
31 | CC1(C)O[C@@H]2C[C@H]3[C@@H]4CCC5=CC(=O)CC[C@]5(C)[C@@]4(F)[C@@H](O)C[C@]3(C)[C@]2(C(=O)CCl)O1 [Halcinonide] | -0.266 | -0.708 | -0.0733 | 0.0912 | -0.203 | -0.18
32 | COc1cc(Cc2cnc(N)nc2N)cc(OC)c1OC [Trimethoprim] | -0.479 | -0.434 | -0.787 | -0.667 | -0.515 | -0.558
33 | CCN(CC)CCCC(C)Nc1ccnc2cc(Cl)ccc12 (stereo unspecified) [Chloroquine diphosphate] | 3.38 | 2.38 | 0.0406 | 0.105 | 0.896 | 1.26
34 | O=C1Cc2cc(CCN3CCN(c4nsc5ccccc45)CC3)c(Cl)cc2N1 [Ziprasidone  Hydrochloride] | 1.04 | 1.09 | 0.285 | 0.974 | 0.571 | 1.31
35 | Cn1c(=O)c2[nH]cnc2n(C)c1=O [Aminophylline] | -0.25 | 0.505 | -0.204 | 0.324 | -0.281 | -0.178
36 | CN(C)CC/C=C1/c2ccccc2COc2ccc(CC(=O)O)cc21 [Olopatadine hydrochloride] | -0.245 | 0.672 | 0.305 | 0.861 | -0.37 | -0.275
37 | CC(C)Cn1cnc2c(N)nc3ccccc3c21 [Imiquimod] | 0.0371 | 0.531 | 0.233 | 0.058 | -0.267 | -0.158
38 | CC(=O)Nc1ccc(O)cc1 [Acetaminophen] | -0.388 | 0.0073 | -0.156 | -0.518 | -0.48 | -0.412
39 | O=C1c2ccccc2C(=O)C1c1ccccc1 [Phenindione] | -0.457 | 0.398 | -0.346 | -0.343 | -0.498 | -0.468
40 | CC(C)NC[C@H](O)COc1ccc(CC(N)=O)cc1 [(S)-(-)-Atenolol] | -0.484 | 0.0669 | -0.593 | -0.509 | -0.513 | -0.661
41 | CC1(C)S[C@@H]2[C@H](NC(=O)Cc3ccccc3)C(=O)N2[C@H]1C(=O)O [Benzathine benzylpenicillin] | -0.419 | 0.43 | 0.0117 | 0.113 | -0.376 | -0.279
42 | C#C[C@]1(O)CC[C@H]2[C@@H]3CCc4cc(O)ccc4[C@H]3CC[C@@]21C [Ethinylestradiol] | -0.522 | -1.4 | -0.139 | -0.678 | -0.442 | -0.49
43 | CNCCC=C1c2ccccc2CCc2ccccc21 [Nortriptyline hydrochloride] | 3.79 | 1.4 | 1.95 | 1.82 | 3.53 | 3.69
44 | CCN1CCN(C(=O)N[C@@H](C(=O)N[C@@H]2C(=O)N3C(C(=O)O)=C(CSc4nnnn4C)CS[C@H]23)c2ccc(O)cc2)C(=O)C1=O [Cefoperazone dihydrate] | -0.512 | -0.941 | -0.712 | -0.226 | -0.522 | -0.518
45 | Nc1cc(N2CCCCC2)nc(N)[n+]1[O-] [Minoxidil] | -0.316 | -0.257 | -0.274 | 0.345 | -0.426 | -0.263
46 | CN1[C@@H]2CC[C@H]1C[C@@H](OC(=O)C(O)c1ccccc1)C2 (mixture of isomers) [Homatropine hydrobromide (R,S)] | -0.625 | -0.216 | -0.825 | -0.838 | -0.591 | -0.57
